This is part of a sample that, as a whole, favours compounds with a hit. Of some 83,000 tested, about 20% had one in any assay.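 Single-dose data. Exposure time 48 hours. Values below 10 considered active.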 Unmarked numbers belong to inactive results. Calls of active or inactive are those of the source.

The experiment has as its system MDA-MB-468 breast. Nature of the experiment: NCI-60 one-dose screen, 48 h (100 = growth as untreated, 0 = no growth, -100 = all killed). As to conditions: 10 µM unless noted.
`CC(C)n1c(NCCc2ccc(O)c(O)c2)nc2c1c(=O)n(C)c(=O)n2C`: the growth was 73.8%.
Turning to `O=C(CSc1nc2ccccc2c(=O)n1-c1ccc(Cl)cc1)N/N=C/c1ccc(Oc2ccc(Cl)cc2)cc1`, the growth is -18.6% (active).
For the compound `OCc1cnccc1NC12CC3CC(CC(C3)C1)C2`, the growth was 99.2%.
Regarding `Cc1nc2sc(C(=O)Nc3ccccn3)c(N)c2cc1C(C)O` (stereo not drawn), the growth is 38.4%.
The result for `COc1cc2c(cc1OC)C(Sc1ccc(C)cc1)c1c(nc(N)c(C#N)c1N)O2` (stereo not drawn) reads -46.7% (active); that for `C=C1C(=O)O[C@H]2[C@H]1CC/C(COC(=O)CCC(=O)NCCOCCOCC(=O)Nc1ccc(OC)c(C(N)=O)c1O)=C\CC[C@@]1(C)O[C@@H]21`, -17.5% (active); that for `N#Cc1ccc(N2Cc3cc(Cl)ccc3OC3=C2C(=O)N(Cc2ccccc2)C3=O)cc1`, -64.2% (active).
Turning to `CCOc1cc2ncc(C#N)c(Nc3ccc(OCc4ccccn4)c(Cl)c3)c2cc1NC(=O)/C=C/CN(C)C`, the growth was -35.1% (active).
As for `Cc1ccc(NC(=O)N/C(N)=N/c2nc(=O)c3ccccc3s2)cc1`, the growth was 89.9%.
For the compound `COc1ccccc1/C=C/C(=O)Nc1ccc(F)cc1`, the growth was 105%.
In the case of `C=C(C)[C@@H]1CC[C@]2(C(N)=O)CC[C@]3(C)[C@H](CC[C@@H]4[C@@]5(C)CC[C@H](O)C(C)(C)[C@@H]5CC[C@]43C)[C@@H]12`, the growth is -56% [100 µM] (active).
Turning to `CCCCCCCCCCCCCCCCCCNC(=O)[C@H]1CSC(c2ccc(F)c(OC)c2)N1` (stereo partly drawn), the growth is 44.1%.
In the case of `COc1ccc(C(=O)C/C(=C\c2ccc(Cl)cc2)C(=O)NCc2ccccc2)cc1`, the growth was 69.7%.

Source of the values: PubChem BioAssay (NCI).
